Measured values published in the supplement of paper PMC10849652.
About 7,900 targets were measured; listed, in parts, are those with a hit and a random draw of the rest. About 0.6% of all pairs of compound and target were hits. A number with no mark means an inactive call.

What was measured:
Assay in all cases: log2 fold change, soluble protein after heating vs DMSO (PISA); higher = thermal stabilisation; K562 cells, 10 uM, 30 min; active = over 0.2 and 3.5 SD of the protein, either way, in both replicates (recomputed)
[1] = compound: CS(=O)(=O)c1ccc(-c2cnc(N)c(C(=O)Nc3ccccc3)n2)cc1
Method in brief: (§1)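 For each measurement, 10 μM compound was applied for 30 min to K562 cells at 2×10^6 cells/mL. Aliquots were heated for 3 min across 48°C-58°C, pooled, and extracted in PBS with 0.5% NP-40 at 4°C; the supernatant after 21,000xg for 90 min was soluble protein. This was quantified by TMTpro 16plex LC-MS/MS with channel sums equalised, and thermal stability was reported relative to control samples from duplicates, on a log2 fold-change scale.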

crizotinib = compound: C[C@@H](Oc1cc(-c2cnn(C3CCNCC3)c2)cnc1N)c1c(Cl)ccc(F)c1Cl [crizotinib]
Method in brief: as §1

[2] = compound: C[C@@H]1COCCN1C2=NC(=NC(=C2)C3(CC3)S(=O)(=O)C)C4=C5C=CNC5=CC=C4
Method in brief: as §1

[3] = compound: C[C@H](C1=CC=C(C=C1)C(=O)NC2=C3C=CNC3=NC=C2)N
Method in brief: as §1

duvelisib = compound: C[C@H](Nc1ncnc2nc[nH]c12)c1cc2cccc(Cl)c2c(=O)n1-c1ccccc1 [duvelisib]
Method in brief: as §1

tozasertib = compound: Cc1cc(Nc2cc(N3CCN(C)CC3)nc(Sc3ccc(NC(=O)C4CC4)cc3)n2)n[nH]1 [tozasertib]
Method in brief: as §1

[4] = compound: Cc1cc(SCc2sc(-c3ccc(C(F)(F)F)cc3)nc2C)ccc1OCC(=O)O
Method in brief: as §1

doramapimod = compound: Cc1ccc(-n2nc(C(C)(C)C)cc2NC(=O)Nc2ccc(OCCN3CCOCC3)c3ccccc23)cc1 [doramapimod]
Method in brief: as §1

ispinesib = compound: Cc1ccc(C(=O)N(CCCN)[C@@H](c2nc3cc(Cl)ccc3c(=O)n2Cc2ccccc2)C(C)C)cc1 [ispinesib]
Method in brief: as §1

gandotinib = compound: Cc1cc(Nc2cc(CN3CCOCC3)c3nc(C)c(Cc4ccc(Cl)cc4F)n3n2)n[nH]1 [gandotinib]
Method in brief: as §1

UniProt Q6UWB1, sequence (Q6UWB1 whole entry, looked up): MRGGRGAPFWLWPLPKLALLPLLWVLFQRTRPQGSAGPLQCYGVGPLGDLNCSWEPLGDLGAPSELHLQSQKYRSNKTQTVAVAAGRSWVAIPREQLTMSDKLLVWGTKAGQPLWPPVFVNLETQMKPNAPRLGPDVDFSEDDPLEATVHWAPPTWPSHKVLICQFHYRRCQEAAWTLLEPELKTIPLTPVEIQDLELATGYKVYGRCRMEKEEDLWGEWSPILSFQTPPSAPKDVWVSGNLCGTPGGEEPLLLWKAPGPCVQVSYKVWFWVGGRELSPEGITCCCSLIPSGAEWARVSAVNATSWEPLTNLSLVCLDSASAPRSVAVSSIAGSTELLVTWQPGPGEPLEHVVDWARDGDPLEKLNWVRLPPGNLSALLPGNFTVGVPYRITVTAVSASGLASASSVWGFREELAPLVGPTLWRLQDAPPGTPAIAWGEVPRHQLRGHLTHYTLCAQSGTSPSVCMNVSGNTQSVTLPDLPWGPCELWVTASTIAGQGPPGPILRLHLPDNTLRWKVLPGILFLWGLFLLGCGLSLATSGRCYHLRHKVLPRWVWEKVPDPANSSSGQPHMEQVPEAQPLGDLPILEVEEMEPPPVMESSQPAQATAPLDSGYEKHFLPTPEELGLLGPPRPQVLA
UniProt Q92551, sequence (Q92551 whole entry, looked up): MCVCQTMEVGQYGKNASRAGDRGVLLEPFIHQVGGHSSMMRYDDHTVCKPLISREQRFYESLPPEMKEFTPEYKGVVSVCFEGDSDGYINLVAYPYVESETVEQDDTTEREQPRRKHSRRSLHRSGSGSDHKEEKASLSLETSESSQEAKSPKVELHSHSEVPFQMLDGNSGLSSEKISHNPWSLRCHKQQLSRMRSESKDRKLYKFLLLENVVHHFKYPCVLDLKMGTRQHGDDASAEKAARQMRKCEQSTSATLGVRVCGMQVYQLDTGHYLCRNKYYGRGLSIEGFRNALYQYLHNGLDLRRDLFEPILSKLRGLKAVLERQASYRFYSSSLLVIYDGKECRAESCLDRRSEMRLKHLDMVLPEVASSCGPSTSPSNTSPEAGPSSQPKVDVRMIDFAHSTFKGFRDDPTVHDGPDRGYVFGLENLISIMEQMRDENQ
UniProt Q96LU5, sequence (Q96LU5 whole entry, looked up): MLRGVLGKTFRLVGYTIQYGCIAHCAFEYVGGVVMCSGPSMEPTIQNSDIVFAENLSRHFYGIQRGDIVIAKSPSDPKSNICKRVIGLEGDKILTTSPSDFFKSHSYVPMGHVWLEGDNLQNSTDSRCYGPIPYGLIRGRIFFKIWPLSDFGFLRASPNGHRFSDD
UniProt Q9P244, sequence (Q9P244 whole entry, looked up): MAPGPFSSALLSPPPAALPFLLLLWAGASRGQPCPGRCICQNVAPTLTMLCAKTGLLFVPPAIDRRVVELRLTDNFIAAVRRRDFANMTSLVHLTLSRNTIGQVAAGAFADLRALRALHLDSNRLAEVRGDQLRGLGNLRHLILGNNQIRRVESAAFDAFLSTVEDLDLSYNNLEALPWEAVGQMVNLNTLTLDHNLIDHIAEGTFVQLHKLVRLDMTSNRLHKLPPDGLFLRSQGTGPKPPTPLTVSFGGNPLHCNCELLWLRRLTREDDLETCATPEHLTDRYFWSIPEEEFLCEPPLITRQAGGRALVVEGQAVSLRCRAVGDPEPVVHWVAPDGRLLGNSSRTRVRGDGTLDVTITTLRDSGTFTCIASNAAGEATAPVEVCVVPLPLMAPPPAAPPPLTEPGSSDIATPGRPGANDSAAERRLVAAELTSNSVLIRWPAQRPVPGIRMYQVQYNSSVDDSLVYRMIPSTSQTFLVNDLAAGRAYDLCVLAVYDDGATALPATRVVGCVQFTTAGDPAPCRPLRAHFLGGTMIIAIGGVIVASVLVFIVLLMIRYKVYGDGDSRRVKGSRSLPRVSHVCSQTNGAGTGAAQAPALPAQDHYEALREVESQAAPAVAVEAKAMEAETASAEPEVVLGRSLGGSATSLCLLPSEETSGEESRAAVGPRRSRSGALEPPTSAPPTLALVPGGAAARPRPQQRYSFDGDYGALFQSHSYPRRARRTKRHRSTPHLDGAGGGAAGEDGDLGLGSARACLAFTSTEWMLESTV
UniProt Q9Y2E5, sequence (Q9Y2E5 whole entry, looked up): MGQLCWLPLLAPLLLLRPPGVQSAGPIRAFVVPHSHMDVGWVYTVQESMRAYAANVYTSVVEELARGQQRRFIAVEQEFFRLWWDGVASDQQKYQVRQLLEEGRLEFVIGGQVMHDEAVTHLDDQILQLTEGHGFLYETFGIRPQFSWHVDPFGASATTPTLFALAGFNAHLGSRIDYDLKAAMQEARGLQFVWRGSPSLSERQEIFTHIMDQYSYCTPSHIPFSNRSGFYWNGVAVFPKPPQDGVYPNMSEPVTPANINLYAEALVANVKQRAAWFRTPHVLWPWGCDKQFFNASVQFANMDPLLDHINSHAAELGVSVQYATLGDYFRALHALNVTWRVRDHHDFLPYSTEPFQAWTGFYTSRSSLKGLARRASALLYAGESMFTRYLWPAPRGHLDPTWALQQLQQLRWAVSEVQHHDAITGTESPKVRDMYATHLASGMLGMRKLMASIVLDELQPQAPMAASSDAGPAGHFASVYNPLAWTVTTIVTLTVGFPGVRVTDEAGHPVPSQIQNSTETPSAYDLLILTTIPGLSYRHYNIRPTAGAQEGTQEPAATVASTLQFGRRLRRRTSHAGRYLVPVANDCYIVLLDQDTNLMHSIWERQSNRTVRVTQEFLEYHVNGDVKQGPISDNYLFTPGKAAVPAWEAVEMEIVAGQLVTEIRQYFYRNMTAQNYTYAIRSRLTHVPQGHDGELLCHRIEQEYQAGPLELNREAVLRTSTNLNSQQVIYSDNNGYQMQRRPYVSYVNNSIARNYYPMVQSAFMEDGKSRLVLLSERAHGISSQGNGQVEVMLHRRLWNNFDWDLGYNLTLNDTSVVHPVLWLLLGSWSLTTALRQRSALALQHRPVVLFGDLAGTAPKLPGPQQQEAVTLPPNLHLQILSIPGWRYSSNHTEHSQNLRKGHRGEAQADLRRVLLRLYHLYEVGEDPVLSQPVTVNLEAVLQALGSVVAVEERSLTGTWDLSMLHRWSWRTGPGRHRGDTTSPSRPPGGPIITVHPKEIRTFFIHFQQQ
UniProt Q71SY5, sequence (Q71SY5 whole entry, looked up): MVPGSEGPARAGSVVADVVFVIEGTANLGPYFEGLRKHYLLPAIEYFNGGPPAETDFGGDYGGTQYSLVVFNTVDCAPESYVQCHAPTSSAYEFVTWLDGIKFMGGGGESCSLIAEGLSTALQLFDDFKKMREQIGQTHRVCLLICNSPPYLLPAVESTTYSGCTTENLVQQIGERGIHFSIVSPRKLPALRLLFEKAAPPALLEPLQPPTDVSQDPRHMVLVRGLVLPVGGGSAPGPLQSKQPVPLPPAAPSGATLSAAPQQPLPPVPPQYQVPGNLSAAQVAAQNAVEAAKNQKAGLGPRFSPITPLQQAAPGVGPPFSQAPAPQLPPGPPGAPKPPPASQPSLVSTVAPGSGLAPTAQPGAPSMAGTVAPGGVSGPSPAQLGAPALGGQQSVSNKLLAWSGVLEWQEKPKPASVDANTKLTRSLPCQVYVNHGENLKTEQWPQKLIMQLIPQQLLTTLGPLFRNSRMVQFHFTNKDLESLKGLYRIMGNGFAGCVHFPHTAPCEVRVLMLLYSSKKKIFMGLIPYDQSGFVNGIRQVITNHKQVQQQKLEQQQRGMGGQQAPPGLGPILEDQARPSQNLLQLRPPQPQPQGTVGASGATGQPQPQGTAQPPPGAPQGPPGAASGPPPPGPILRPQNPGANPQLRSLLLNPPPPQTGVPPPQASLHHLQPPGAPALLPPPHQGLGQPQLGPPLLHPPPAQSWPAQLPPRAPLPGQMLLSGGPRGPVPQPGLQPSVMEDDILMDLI
UniProt Q6UB28, sequence (Q6UB28 whole entry, looked up): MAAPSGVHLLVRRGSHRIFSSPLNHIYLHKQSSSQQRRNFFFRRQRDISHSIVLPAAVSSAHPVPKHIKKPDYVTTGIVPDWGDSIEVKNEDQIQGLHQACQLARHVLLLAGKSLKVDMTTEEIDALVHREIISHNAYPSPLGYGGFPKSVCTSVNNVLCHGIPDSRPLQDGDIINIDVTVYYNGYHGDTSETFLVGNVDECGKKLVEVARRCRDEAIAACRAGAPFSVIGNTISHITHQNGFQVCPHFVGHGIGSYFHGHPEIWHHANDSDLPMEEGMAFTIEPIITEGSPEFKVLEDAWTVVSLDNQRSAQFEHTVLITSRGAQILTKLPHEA
UniProt O95279, sequence (O95279 whole entry, looked up): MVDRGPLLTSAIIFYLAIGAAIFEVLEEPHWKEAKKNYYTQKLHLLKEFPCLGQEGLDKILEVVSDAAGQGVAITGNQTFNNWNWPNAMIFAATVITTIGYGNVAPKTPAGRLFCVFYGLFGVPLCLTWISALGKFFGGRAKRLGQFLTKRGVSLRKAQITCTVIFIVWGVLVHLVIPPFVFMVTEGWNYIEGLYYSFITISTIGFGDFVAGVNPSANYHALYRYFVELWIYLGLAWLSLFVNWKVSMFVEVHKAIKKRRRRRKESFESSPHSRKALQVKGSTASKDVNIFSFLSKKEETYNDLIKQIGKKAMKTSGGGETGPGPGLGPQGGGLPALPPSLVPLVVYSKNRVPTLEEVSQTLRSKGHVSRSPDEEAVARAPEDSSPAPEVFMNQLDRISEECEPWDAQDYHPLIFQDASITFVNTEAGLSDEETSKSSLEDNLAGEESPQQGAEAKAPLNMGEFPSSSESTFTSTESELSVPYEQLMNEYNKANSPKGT

| Target | log2 fold change [1] | log2 fold change (crizotinib) | log2 fold change [2] | log2 fold change [3] | log2 fold change (duvelisib) | log2 fold change (tozasertib) | log2 fold change [4] | log2 fold change (doramapimod) | log2 fold change (ispinesib) | log2 fold change (gandotinib) |
| --- | --- | --- | --- | --- | --- | --- | --- | --- | --- | --- |
| METAP1D (UniProt Q6UB28) | -0.009 | -0.041 | 0.147 | -0.037 | 0.03 | -0.055 | 0.01 | -0.091 | -0.032 |  |
| IMMP1L (UniProt Q96LU5) | 0.024 | 0.121 | 0.045 | -0.05 | 0.088 | -0.058 | 0.012 | 0.015 | -0.063 |  |
| KCNK5 (UniProt O95279) | 0.087 | -0.164 | 0.339 | -0.013 | 0.213 |  | 0.242 | -0.165 |  | -0.03 |
| LRFN1 (UniProt Q9P244) | 0.108 | -0.006 | -0.15 | -0.198 | 0.038 | -0.042 | 0.009 | -0.09 | 0.102 |  |
| MAN2B2 (UniProt Q9Y2E5) | 0.051 | -0.014 | 0.055 |  | 0.094 | -0.044 | 0.004 | 0.017 | -0.147 |  |
| MED25 isoform 3 (UniProt Q71SY5) | 0.061 | 0.021 |  | 0 | 0.061 | 0.136 | 0.162 | 0.085 | -0.018 | 0.19 |
| IL27RA (UniProt Q6UWB1) | -0.031 | 0.029 | 0.539 (active) | -0.121 | 0.244 | -0.039 | -0.109 | 0.211 | 0.043 |  |
| IP6K1 (UniProt Q92551) | 0.129 |  | -0.072 | 0.295 | 0.065 | -0.027 | 0.23 |  | -0.437 | -0.145 |
